Our source for the AC50 and outcome values is PubChem BioAssay (EPA / NIEHS).

Records with an inconclusive call do not appear. Activity calls are given as the source filed them. The calls were made as follows, unless noted: active = hit-call score of the fitted dose curve at least 0.9, where 1 is the maximum; inactive = score below 0.9.

Assay [1] is described as follows: CCTE_Shafer_MEA_acute_spike_number: CCTE's Neural Acute Assay for Total Number of Spikes, Shafer Lab (AID 2284008).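 Also: curve fitted for decrease in spike count so AC50 reflects inhibitors.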 The gist of the method:
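Total spike count from 40 min recordings before and during compound exposure (0.03-40 uM), given as per-well percent change. Cortical cultures from rat, DIV 13 or 15, 37 C; adaptive detection threshold 8x rms noise.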

Assay [2] in a line: CCTE_Shafer_MEA_acute_firing_rate_mean: CCTE's Neural Acute Assay for Mean Firing Rate, Shafer Lab (AID 2284009).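 Also: analyzed for loss of signal so actives lower firing rate relative to DMSO.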 In outline:
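Percent change in well-mean firing rate was derived from extracellular spikes detected at 8x rms noise (300-5000 Hz band-pass) before and after a 40-min compound exposure. Cultures were primary rat cortical neurons, tested at 0.03-40 uM.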

The nature of assay [3]: CCTE_Harrill_HTTr_Viability_MCF7: CCTE's 6-hour Cell Viability Assessment for the High-Throughput Transcriptomics (HTTr) Platform, in MCF-7 cells cultured in DMEM + 10% fetal bovine serum, Harrill Lab (AID 2284010). In outline: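 Cells were dosed with chemicals in an eight-point dilution series, imaged 6 hours later for propidium iodide uptake, and the endpoint was analyzed by bidirectional fitting against DMSO as negative control.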

Assay [4] in a line: CCTE_Harrill_HTTr_Apoptosis_MCF7: CCTE's 6-hour Apoptosis Assessment for the High-Throughput Transcriptomics (HTTr) Platform, in MCF-7 cells cultured in DMEM + 10% fetal bovine serum, Harrill Lab (AID 2284011). In outline:
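High-content imaging of CellEvent Caspase 3/7 Green signal follows a six-hour exposure, with eight concentrations per chemical. MCF-7 cells grown in DMEM plus 10% fetal bovine serum; activity fitted in both directions against DMSO.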

The nature of assay [5]: CCTE_Harrill_HTTr_CellCount_MCF7: CCTE's Cell Proliferation Assessment for the High-Throughput Transcriptomics (HTTr) Platform, Harrill Lab (AID 2284012; active = hit-call score of the fitted dose curve at least 0.9, where 1 is the maximum;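 also: cells exposed to compound for six hours; intended direction is loss of nuclei count meaning fewer cells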). The gist of the method: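 Chemicals in eight-point dilution series are added to MCF-7 cells for six hours, nuclei are stained with Hoechst and imaged, and per-well nuclei counts are fitted in both directions relative to DMSO controls.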

Assay [6] in a line: CCTE_Shafer_MEA_acute_burst_number: CCTE's Neural Acute Assay for Single-Electrode Bursts, Shafer Lab (AID 2284013). The gist of the method: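 Spontaneous network activity of primary rat cortical neurons was recorded extracellularly on microelectrode arrays at 37 C, with 40-min periods before and during exposure to 0.03-40 uM compound on DIV 13 or 15.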
Assay [7] in a line: CCTE_Shafer_MEA_acute_burst_duration_mean: CCTE's Neural Acute Assay for Mean Burst Duration, Shafer Lab (AID 2284014).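 Also: hits are decreases in mean burst duration relative to DMSO controls.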 The gist of the method:
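Read-out is the per-well percent change in mean burst duration (first to last spike within a single-electrode burst) between 40-min recordings before and after compound. Cultures were primary rat cortical neurons on MEAs, dosed at 0.03-40 uM on DIV 13 or 15.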

The nature of assay [8]: CCTE_Shafer_MEA_acute_per_burst_spike_number_mean: CCTE's Neural Acute Assay for Average Number of Spikes Per Burst, Shafer Lab (AID 2284015).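 Also: hits are decreases in mean spikes per burst versus baseline.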 In outline:
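Rat primary cortical neurons on 48-well MEAs (DIV 13 or 15) were treated with 0.03-40 uM compound at 37 C. Mean spikes per burst over 40 min were recorded before and after exposure and expressed as percent change from baseline, relative to DMSO.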

The nature of assay [9]: CCTE_Shafer_MEA_acute_burst_percentage_mean: CCTE's Neural Acute Assay for Percentage of Spikes in a Burst, Shafer Lab (AID 2284017).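 Also: curve fitted for loss of signal so potency reflects decreased burst percentage.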 The gist of the method: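 Primary rat cortical neurons on 48-well MEA plates, treated on DIV 13 or 15 at 0.03-40 uM. Spikes detected at 8x rms noise at 37C; percent change from 40-min baseline to 40-min post-dose recording, fitted versus DMSO.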

Assay [10] is described as follows: CCTE_Shafer_MEA_acute_burst_percentage_std: CCTE's Neural Acute Assay for Standard Deviation of Burst Percentage, Shafer Lab (AID 2284018).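 Also: fitted in the negative direction so actives lower burst percentage SD.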 The gist of the method:
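Value is percent change from baseline in the across-electrode SD of spikes-in-bursts percentage, wells with >/= 10 active electrodes. Acute 40-min exposure to 0.03-40 uM on DIV 13 or 15 rat cortical cultures, recorded at 37 C after 40-min baseline.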

A short description of assay [11]: CCTE_Shafer_MEA_acute_per_network_burst_spike_number_std: CCTE's Neural Acute Assay for Standard Deviation of Number of Spikes in a Network Burst, Shafer Lab (AID 2284020).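 Also: fitted for decrease in spike-number SD versus DMSO so actives lower it.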 In outline: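 Spontaneous network activity of primary rat cortical neurons is recorded extracellularly before and after a 40-min compound exposure (0.03-40 uM) at 37 C. The endpoint is the well's percent change in burst spike-number SD.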

Assay [12] can be described thus: CCTE_Shafer_MEA_acute_per_network_burst_electrodes_number_mean: CCTE's Neural Acute Assay for Mean Number of Electrodes in a Network Burst, Shafer Lab (AID 2284021).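 Also: curves fitted for decreases only so hits reduce electrodes per burst.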 In outline:
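Percent change from baseline was computed as mean electrode count per network burst, comparing 40 min recordings before and during compound (0.03-40 uM) exposure. Cultures were rat cortical neurons at DIV 13 or 15, recorded on MEAs at 37 C with an adaptive 8x rms threshold.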

For `CC[C@H]1CC[C@H](NCc2cc3c(cc2OC)[C@H]2C[C@H]2C(=O)N3C)[C@H](c2ccccc2)N1`, the AC50 in assay [1] is 3.07 µM (active); in assay [2], 3.07 µM (active); in assay [6], 3.09 µM (active); in [9] it was 30.9 µM (active). The outcome in assay [3], in [4], in assay [5], in assay [7], in [8] and in assay [10] was inactive. Also, the outcome in assay [11] and in assay [12] was inactive.
For the molecule `CC(=O)OCCC(C)C`, the result in assay [3] and in assay [4] was inactive.
For `Nc1ccc(Nc2ccccc2)cc1`, the result in assay [3] and in assay [4] was inactive.
With `O=C1OC(=O)C2C3C=CC(C3)C12` (stereo not drawn), the result in assay [3] and in assay [4] was inactive.
`CCOC(=O)CC(CC(=O)OCC)(OC(C)=O)C(=O)OCC`: the result in [3] and in [4] was inactive.
Turning to `Clc1nc(Cl)c(Cl)c(Cl)c1Cl`, the result in assay [3], in [4] and in assay [5] was inactive.
As for `CCOCCO`, the outcome in assay [3] and in [4] was inactive.
For the molecule `O=C1CCC(N2C(=O)c3ccccc3C2=O)C(=O)N1` (stereo not drawn), the result in assay [3] and in assay [4] was inactive.
On to `O=C(NS(=O)(=O)/C=C/c1ccccc1)c1ccc(F)cc1Cl`, for which the result in assay [3] and in [4] was inactive.
Consider `C=CC(=C)CCC=C(C)C`, for which the result in assay [3], in assay [4] and in [5] was inactive.
Consider `CC1=CC(=O)CC(C)(C)C1`, for which the outcome in [3] and in assay [4] was inactive.
In the case of `CCCCCCCCCCCCCCCO`, the result in assay [3] and in assay [4] was inactive.
On to `COCCOCCOCCOC`, for which the outcome in [3], in [4] and in assay [5] was inactive.
With `CN(C)c1ccc(Cc2ccc(N(C)C)cc2)cc1`, the outcome in assay [3] and in [4] was inactive.
Consider `CC(=O)c1ccc2c(c1)[C@H](NC(=O)c1ccc(F)cc1)[C@@H](O)C(C)(C)O2`, for which the result in [3] and in assay [4] was inactive.
Consider `CC(C)(O)c1coc(S(=O)(=O)NC(=O)Nc2c3c(cc4c2CCC4)CCC3)c1`, for which the result in assay [3], in [4] and in [5] was inactive.
In the case of `CCOCCOCCOCCO`, the result in assay [3] and in assay [4] was inactive.
Regarding `CC(C)CCCCCCOC(=O)c1ccc(C(=O)OCCCCCCC(C)C)c(C(=O)OCCCCCCC(C)C)c1`, the result in assay [3], in assay [4] and in assay [5] was inactive.
Consider `CC(O)CN(CCN(CC(C)O)CC(C)O)CC(C)O` (stereo not drawn), for which the outcome in [3], in [4] and in assay [5] was inactive.
In the case of `O=C(O)c1cccc(Oc2ccccc2)c1`, the result in assay [3], in [4] and in assay [5] was inactive.
Take `NC(=O)NO`: the outcome in assay [3], in [4] and in [5] was inactive.
Take `COCCOc1cc2cc(C(=O)NC3CCN(C(C)C)CC3)n(CC(=O)Nc3ccc(Cl)cn3)c2cn1`: the outcome in [3] and in [4] was inactive.
On to `CC(C)CCO`, for which the result in assay [3] and in assay [4] was inactive.
On to `CCN(C(=O)c1cc(C)cc(OC[C@H](C)Nc2ccncc2)c1)C(C)C`, for which the result in [3] and in [4] was inactive.
With `O=C1CCCCCN1`, the outcome in assay [3] and in assay [4] was inactive.
As for `COC(=O)c1c(Cl)c(Cl)c(C(=O)OC)c(Cl)c1Cl`, the outcome in assay [3] and in assay [4] was inactive.
For the molecule `O=C(O)CC(O)C(=O)O` (stereo not drawn), the outcome in [3] and in [4] was inactive.
Consider `CNCc1ccc(NC(=O)c2c[nH]c3c2C(=O)CCC3)cc1`, for which the result in assay [3] and in [4] was inactive.
As for `COc1ccc(-n2nc(C(F)F)cc2-c2ccc(S(C)=O)cc2)cc1` (stereo not drawn), the result in [3] and in assay [4] was inactive.
In the case of `CCCCCCCCO`, the outcome in assay [3] and in assay [4] was inactive.

What is called AC50 is the concentration at which the activity in the assay is half-maximal.
